Source: PubChem BioAssay (National Center for Advancing Translational Sciences (NCATS))
Only some compounds are listed: those with a hit (about 5.2% of all), similar ones and a draw of the others.
VDR inhibitor: vitamin D3 receptor (human) inhibition; P11473; VDR-SRC2-3 peptide fluorescence polarization, 2 h; Potency, µM, for inactives: max response, negative = inhibition, most hits filed as inhibitors; 400,000 compounds, 0.93% hits; AID 504847
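VDR–SRC2-3 interaction, FP format. Cmpds 23 nl via pintool, brief spin, 2 h ambient incubation.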
rTrxR1 inhibitor: rat TrxR1 inhibition. O89049. recombinant rTrxR1, NADPH fluorescence consumption, selenite substrate. Potency, µM (top dose mostly 114 µM), for the others: top-dose activity change, negative = inhibition, hits mostly inhibitors. 390,000 compounds, 1% hits. AID 588453; further: nearly all actives have a fitted effect of over 65% in size
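Rat TrxR1 (90 nM in the dispensed reagent) was pre-reduced with 400 uM NADPH for 5 min at room temperature, then incubated with compound for 15 min. After 400 uM selenite was added, NADPH fluorescence (Ex 340/Em 450 nm) was followed for 8 min.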
PLK1 PBD block: blocks phosphopeptide binding to human PLK1 polo-box domain | 360,000 compounds, 2.8% hits | Plk1 PBD binding of FITC phosphopeptide, fluorescence polarization | AID 720504 | Potency, µM, inactives show max response, negative = inhibition, most hits filed as inhibitors | P53350; further: series mostly up to about 57 µM; nearly all actives have a fitted effect of over 65% in size
TrxR1 substrate: rat thioredoxin reductase 1 substrate activity | O89049 | 390,000 compounds, 0.01% hits | Potency, µM (doses to about 114 µM), without a hit: top-dose activity change, negative = substrate turnover | purified TrxR1 substrate turnover, NADPH consumption readout; further: nearly all actives have a fitted effect of over 50% in size
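Rat TrxR1, dispensed at 90 nM, was prereduced with 400 uM NADPH (final) for 5 min at ~22 deg C, then incubated with compound 15 min before 400 uM selenite. A first-read NADPH fluorescence drop versus no-compound background flagged substrates.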
Sfp inh: blocks B. subtilis Sfp PPTase activity; Q9F4F7; Potency, µM, for inactives: largest response in the series, negative = inhibition, actives largely listed as inhibitors; AID 1490; 310,000 compounds, 3.5% hits; Biochemical Sfp PPTase activity, qHTS;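 further: the enzyme is Sfp with the accession as filed and its product quenches rhodamine fluorescence; 0% = enzyme reaction without inhibitor and -100% = no enzyme wells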
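Buffer: 50 mM Hepes-Na pH 7.6, 10 mM MgCl2, 0.01% Nonidet P-40, 0.01% BSA. Enzyme 15 nM, pre-exposed to compound 15 min; substrates then added and fluorescence change tracked over 30 min.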
mIDH1 inhibitor: inhibitors of human mutant IDH1 R132H; IDH1-R132H enzyme, NADPH consumption, diaphorase/resazurin fluorescence; 390,000 compounds, 0.093% hits; O75874; AID 602179; Potency, µM (doses to about 76.6 µM), inactives show at the highest dose activity change, negative = inhibition, actives largely listed as inhibitors; further: nearly all actives have a fitted effect of over 65% in size
Target sequence (O75874 whole entry R132H, stated change not applied): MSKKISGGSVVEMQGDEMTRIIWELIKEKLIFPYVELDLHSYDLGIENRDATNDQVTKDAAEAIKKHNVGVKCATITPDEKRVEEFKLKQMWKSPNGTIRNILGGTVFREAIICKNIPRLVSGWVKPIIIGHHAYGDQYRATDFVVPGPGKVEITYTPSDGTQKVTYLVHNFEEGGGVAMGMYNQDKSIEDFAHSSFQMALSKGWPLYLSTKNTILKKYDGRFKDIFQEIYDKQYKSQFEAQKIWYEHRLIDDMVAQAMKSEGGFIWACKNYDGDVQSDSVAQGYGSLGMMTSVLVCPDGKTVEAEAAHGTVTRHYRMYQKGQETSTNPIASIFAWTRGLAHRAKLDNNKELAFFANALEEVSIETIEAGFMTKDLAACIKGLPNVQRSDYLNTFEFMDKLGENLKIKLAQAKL
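IDH1-R132H (0.5 ug/mL dispensed) in pH 7.5 Tris buffer was preincubated 30 min with compound, then given a substrate mix of 0.016 mM NADPH and 2 mM alpha-KG for 80 min at room temperature; remaining NADPH was read by diaphorase/resazurin fluorescence.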
* = called active by the depositor; ! = not active in a repeat; [ ] = dose if it differs, or a comment. The call rests on the fitted dose curve; in most records, active means well fitted curve in the direction sought with a large enough effect; inconclusive means small, poorly fitted or top-dose-only effect, or another doubt; inactive means no such curve, though single readings can be large; an effect the other way counts as inactive or inconclusive. Unless noted, on the % scale 0 is the no-effect control and ±100 the full control effect; potency means the concentration at half of the fitted maximal effect.

Results for Cc1ccc(CC(=O)OC(C)C(=O)NC2CCCCC2C)cc1C (stereo not drawn) ?
VDR inhibitor: -19.5%; rTrxR1 inhibitor: 4.6%; PLK1 PBD block: -13.7%; TrxR1 substrate: -7.5%; mIDH1 inhibitor: -8.2%

Results for OC[C@@H]1CN(Cc2ccc3c(c2)OCO3)C[C@H](n2cnc3c(NC4CCCC4)ncnc32)O1 ?
PLK1 PBD block: -6.4%

What do the screens show for `O=C(NC(=S)Nc1cccc2ncccc12)c1cccs1`?
VDR inhibitor: -8.2%; rTrxR1 inhibitor: inconclusive; PLK1 PBD block: 1.6%; TrxR1 substrate: -5.7%; Sfp inh: 44.7µM*; mIDH1 inhibitor: 5.1%

How did N#Cc1cc2c(nc1SCc1ccccc1)CCC2 do in these assays?
VDR inhibitor: 9.6%; rTrxR1 inhibitor: -15.5%; PLK1 PBD block: -14.8%; TrxR1 substrate: -9.4%; Sfp inh: 12.4%; mIDH1 inhibitor: -0.4%

How did Cc1c(S(=O)(=O)c2ccccn2)c(N)n(Cc2cccc(Cl)c2)c1C do in these assays?
VDR inhibitor: -3.2%; rTrxR1 inhibitor: 20µM*; PLK1 PBD block: -12.8%; TrxR1 substrate: 3.5%; Sfp inh: inconclusive; mIDH1 inhibitor: -1.1%

What do the screens show for `COc1ccc(CCc2c[nH]c(=O)c3cncnc23)cc1OC`?
VDR inhibitor: -25.1%; rTrxR1 inhibitor: 7.9%; TrxR1 substrate: -3.2%

What do the screens show for `COc1ccccc1CNC(=O)CSc1ccc(C(=O)Nc2ccccc2OC)cc1[N+](=O)[O-]`?
VDR inhibitor: 7.9%; rTrxR1 inhibitor: -7.6%; PLK1 PBD block: -3.6%; TrxR1 substrate: -0.7%; Sfp inh: 50.1µM*; mIDH1 inhibitor: 1.4%

Results for CC[C@H](C)[C@@H](NC(=O)O[C@@H]1C(=O)c2ccc(OC)cc2O[C@H]1c1ccc2c(c1)OCO2)C(=O)OC ?
VDR inhibitor: 5.9%; Sfp inh: 10.1%

Results for NS(=O)(=O)c1cccc(NC(=O)CSc2ccccn2)c1 ?
VDR inhibitor: 13.6%; rTrxR1 inhibitor: 0.0%; PLK1 PBD block: inconclusive; TrxR1 substrate: 2.7%; Sfp inh: inconclusive; mIDH1 inhibitor: 2.3%

How did COC(=O)C1=C[C@@H](C(=O)OC)[C@@H]2C3=C(C(=O)C2(C)C)[C@H](c2ccccc2)[C@@H]2C(=O)N(c4ccccc4)C(=O)[C@@H]2[C@@H]3C1 do in these assays?
VDR inhibitor: -6.7%; rTrxR1 inhibitor: -21.7%; TrxR1 substrate: -0.7%; Sfp inh: -2.3%

What do the screens show for `CCCCCCCc1cc2c(cn1)=C(OC)C(C)(OC(C)=O)C(=O)C=2Cl` (stereo not drawn)?
VDR inhibitor: 1.1%; Sfp inh: 19.7%

How did Cc1ccccc1OCC(=O)N/N=C1\SCC(=O)N1Cc1ccccc1 do in these assays?
VDR inhibitor: -7.4%; rTrxR1 inhibitor: -1.2%; PLK1 PBD block: 26.7µM*; TrxR1 substrate: 0.5%; Sfp inh: -17.7%; mIDH1 inhibitor: 9.9%

Results for COC(=O)C/C=C\[C@@H](C)[C@@H](/C=N\OCC[C@@H]1C=C[C@H](OC(C)=O)[C@H](COC(C)=O)O1)OC ?
Sfp inh: 1µM*

What do the screens show for `COc1cc(-c2ccc(Nc3ccccc3C(=O)O)c(OC)c2)ccc1Nc1ccccc1C(=O)O`?
VDR inhibitor: inconclusive; rTrxR1 inhibitor: -24.2%; PLK1 PBD block: 16.8µM*; TrxR1 substrate: -13.6%; Sfp inh: 50.1µM*; mIDH1 inhibitor: 3.0%

How did Cn1c(=O)[nH]c(=O)c2c1nc(Br)n2C/C=N/NC(N)=S do in these assays?
Sfp inh: 56.2µM*

Results for CO/N=C/C(=N\Nc1ccccc1)C(=O)c1ccccc1 ?
VDR inhibitor: -25.5%; rTrxR1 inhibitor: 21.5%[57.1 µM]; PLK1 PBD block: 23.8µM*; TrxR1 substrate: -25.3%[57.1 µM]; Sfp inh: -23.0%; mIDH1 inhibitor: 3.9%

What do the screens show for `CCC(C)n1c(SCC(=O)NC2CCCC2)nc2ccccc2c1=O` (stereo not drawn)?
VDR inhibitor: -7.0%; rTrxR1 inhibitor: 10.2%; PLK1 PBD block: -2.9%; TrxR1 substrate: 0.5%; mIDH1 inhibitor: 1.3%

How did CC(=O)NC1C(=O)N(CCN2CCOCC2)c2ccc(C)cc21 (stereo not drawn) do in these assays?
VDR inhibitor: inconclusive; rTrxR1 inhibitor: 6.3%[2.29 µM]; PLK1 PBD block: -14.8%; TrxR1 substrate: 0.4%[2.29 µM]; Sfp inh: 79.4µM*; mIDH1 inhibitor: inconclusive

Results for CN1Cc2c(N3CCOCC3)nc3sc(C#N)c(N)c3c2CC1(C)C ?
VDR inhibitor: 4.7%; rTrxR1 inhibitor: 6.4%; PLK1 PBD block: -18.7%; TrxR1 substrate: 87.7%; Sfp inh: -8.1%; mIDH1 inhibitor: -6.4%

Results for CCOC(=O)c1c(-c2ccccc2)csc1NC(=O)c1cc(-c2ccc(C)c(F)c2)on1 ?
VDR inhibitor: 0.1%; rTrxR1 inhibitor: 8.2%; TrxR1 substrate: 2.1%; mIDH1 inhibitor: 5.5%

How did CCc1nnc(N/N=C/c2ccc(O)c(OC)c2)n1N do in these assays?
VDR inhibitor: inconclusive; rTrxR1 inhibitor: 13.9%; PLK1 PBD block: -5.3%; TrxR1 substrate: -10.5%; Sfp inh: inconclusive; mIDH1 inhibitor: 8.9%

What do the screens show for `Cc1ccc(SCC(=O)OCC(=O)NC2CCCCCCC2)cc1`?
VDR inhibitor: -3.9%; rTrxR1 inhibitor: 6.8%; PLK1 PBD block: -1.5%; TrxR1 substrate: -0.5%; mIDH1 inhibitor: 4.5%

Results for COCCCNC(=O)CCCCn1c(=O)c2ccccc2n(CC(=O)Nc2ccc(C)cc2C)c1=O ?
VDR inhibitor: 1.4%; rTrxR1 inhibitor: -11.8%; TrxR1 substrate: -7.3%; mIDH1 inhibitor: -5.1%

What do the screens show for `CCN1C(=O)/C(=c2\sc3nc(=O)c(Cc4ccccc4)nn3c2=O)c2ccccc21`?
VDR inhibitor: inconclusive; rTrxR1 inhibitor: inconclusive; PLK1 PBD block: inconclusive; TrxR1 substrate: -4.3%[57.1 µM]; Sfp inh: 25.1µM*; mIDH1 inhibitor: 0.2%

How did COC(=O)COc1cccc(NC(=O)c2ccc(Cl)cc2)c1 do in these assays?
VDR inhibitor: inconclusive; rTrxR1 inhibitor: 33.8%[57.1 µM]; PLK1 PBD block: 29.9µM*; TrxR1 substrate: 6.2%; Sfp inh: 8.0%; mIDH1 inhibitor: 4.2%

Results for Cc1n[nH]c(=S)n(/N=C/c2ccccn2)c1=O ?
VDR inhibitor: -14.0%; rTrxR1 inhibitor: -13.8%; PLK1 PBD block: -3.7%; TrxR1 substrate: 0.4%; Sfp inh: 50.1µM*; mIDH1 inhibitor: 11.3%

Results for Cc1ccc(N2CN=c3s/c(=C\c4cccnc4)c(=O)n3C2)cc1 ?
VDR inhibitor: 9.0%; rTrxR1 inhibitor: -11.7%; PLK1 PBD block: -10.7%; TrxR1 substrate: -9.5%; Sfp inh: -26.9%; mIDH1 inhibitor: 1.2%
